Bioassay records from PubChem BioAssay.
Only a selection was taken, and hits are over-represented in it overall.
TbREL1 primary: TbREL1 RNA ligase inhibitors, primary screen, biochemical, FRET fluorescence. inhibition, % at 9.66 µM. RNA-editing ligase 1, mitochondrial (Trypanosoma brucei brucei), P86926. 0.49% of 89,000 active. TbREL1 RNA ligation. AID 1117264, 2014;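 active = inhibition above the mean inhibition across all screened compounds plus 3 SD, cut at about 11% in these data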;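 note: 0% = plate median of test wells and 100% = NSC42067 control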
Target sequence (P86926 whole entry, looked up): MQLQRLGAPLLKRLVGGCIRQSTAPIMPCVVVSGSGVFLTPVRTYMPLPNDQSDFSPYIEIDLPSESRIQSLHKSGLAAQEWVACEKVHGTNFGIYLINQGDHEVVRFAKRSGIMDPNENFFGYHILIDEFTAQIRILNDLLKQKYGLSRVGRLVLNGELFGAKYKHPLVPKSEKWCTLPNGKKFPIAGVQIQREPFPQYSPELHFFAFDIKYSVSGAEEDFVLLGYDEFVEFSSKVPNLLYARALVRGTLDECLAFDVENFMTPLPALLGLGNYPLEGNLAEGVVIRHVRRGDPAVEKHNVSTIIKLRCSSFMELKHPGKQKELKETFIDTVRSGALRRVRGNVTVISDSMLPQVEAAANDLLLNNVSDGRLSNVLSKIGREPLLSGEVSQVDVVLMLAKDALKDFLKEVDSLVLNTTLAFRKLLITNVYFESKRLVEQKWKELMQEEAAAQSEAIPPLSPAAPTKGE
TbREL1 confirm: TbREL1 RNA ligase inhibitors, confirmation, biochemical, FRET fluorescence, triplicate | shares compounds with TbREL1 primary | TbREL1 RNA ligation | inhibition, % at 9.66 µM | 37% of 390 active;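 active = mean inhibition across replicates above a set limit taken from the earlier primary screen, cut at about 11% in these data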;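 note: 0% = REL1 with substrate and DMSO and 100% = REL1 plus control inhibitor NSC42067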
Starred values were filed as active, the others as inactive.

SMILES	TbREL1 primary	others
COC(=O)C1=C(C)N(Cc2ccc(Cl)cc2)C(=S)NC1c1ccc(OC)cc1 (stereo not given)	-3
CCCCNC(=O)NS(=O)(=O)c1ccc(NC(=O)CSc2nnc(-c3cccs3)n2-c2ccc(OC)cc2)cc1	-2
COc1ccc(S(=O)(=O)N2CCN(CC(O)CN3CCOCC3)CC2)cc1 (stereo not given)	3
COC(=O)[C@]12C[C@H](CC(=O)N3CCCC3)C(=O)N(CCc3ccc(OC)c(OC)c3)C1=C[C@H](COCc1ccccc1)O[C@@H]2C	-4
CCCC1CCC2(CC1)CCC2OC(=O)Nc1ccc(F)cc1 (stereo not given)	-1
Nc1ccc(Br)c[n+]1Cc1cccc2cccnc12	12*	TbREL1 confirm=8
COc1ccc(C(=O)NCCNC(=O)c2cnccn2)cc1	-1
Fc1ccc(NC(=S)Nc2ccc3nccnc3c2)cc1	13*	TbREL1 confirm=4
COc1cc(C(=O)NNC(=O)c2ccc(NC(C)=O)cc2)cc(OC)c1OC	1
COc1ccc(CN2C(=O)c3ccnn3CC2(C)c2nnnn2-c2c(C)cccc2C)cc1 (stereo not given)	-1
COc1ccc(NC(=O)CSc2ncnc3scc(-c4ccc(C)cc4)c23)cc1OC	-1
Cc1ccc(NC(=O)C2CCCN(c3nnc(-n4cccc4)s3)C2)c(C)c1 (stereo not given)	-4
O=C(Nc1ccc(Cl)cc1)N1CCN(Cc2nc3ccccc3c(=O)[nH]2)CC1	3
COC(=O)c1ccc2nc(-c3ccc(C)cc3)c(Cc3cccc(F)c3)n2c1	7
CCCCC(=O)N1CCN(C(=O)c2ccc3c(c2)nc(C)n3C2CCCC2)CC1	-1
O=C(O)CCC(=O)CCC(=O)c1ccccc1	7
CN(C(=O)c1ccccc1C(=O)OCC(=O)c1ccc(F)cc1)c1ccccc1	-1
O=C(N[C@H](C(=O)N1CCC[C@H]1C(=O)NCCc1ccccc1Cl)C1CCCCC1)c1cccs1	-3
Cc1ccc(-n2c(SCC(=O)Nc3ccc(OCc4ccccc4)cc3)nnc2-c2cnccn2)cc1	8
O=C(N[C@H](Cc1ccccc1)C(=O)NCc1cccc2ccccc12)[C@H]1O[C@@H](n2ccc(=O)[nH]c2=O)[C@H](O)[C@@H]1O	-1
COc1cccc(CN[C@@H]2CC[C@@]34CCCN3C(=O)CCC[C@H]4C2)c1	0
CCC(=O)Nc1ccc2c(c1)C(=O)c1ccccc1C2=O	14*	TbREL1 confirm=2
CC(C)c1c(Cl)c(O)c(-c2ccccc2)c(=O)n1-c1ccc(F)cc1	17*	TbREL1 confirm=13*
COc1cc(NC(=O)c2ccccc2)c(C)cc1NC(=O)CSc1nnc(-c2ccccc2F)n1-c1ccc(C)cc1	-1
COC(=O)CSc1nnc(-c2n[nH]c3c2CCC3)n1N	-3
SMILES	TbREL1 primary	others
CSCCCNC(=O)c1oc(=O)c2ccccc2c1-c1ccc(C)cc1	-4
C[C@@H]1[C@@H](c2ccccc2)OC(O)([C@H](Cc2ccccc2)NC(=O)OC(C)(C)C)CN1C (stereo not given in full)	-3
NC(COCc1ccccc1)c1csc(Nc2ccc(C(F)(F)F)cn2)n1 (stereo not given)	9
COc1ccc(C2C(C(=O)N3CCN(C=O)CC3)CC(=O)N2c2ccc(OC)cc2)cc1 (stereo not given)	-1
C=CCN=C1NC(c2ccccc2C(F)(F)F)C(C(=O)OC)=C(C)N1Cc1cccc(C(F)(F)F)c1 (stereo not given)	15*	TbREL1 confirm=18*
COC(=O)[C@]12C[C@H](CC(=O)N3CCCC3)C(=O)N(Cc3ccco3)C1=C[C@H](C1CCCC1)O[C@@H]2C	-4
CCCCCCCCN1C(=O)[C@@H](CC(=O)NCc2ccccc2)C[C@@]2(C(=O)OC)C1=C[C@H](C(C)C)O[C@@H]2C1CC1	5
O=c1c2cc3cc4c(cc3nc2ncn1CCc1ccccc1)OCO4	15*	TbREL1 confirm=2
NC(Cc1ccc(C(F)(F)F)cc1)c1csc(NC(=O)Nc2ccccc2Cl)n1 (stereo not given)	5
CCC[C@H]1[C@@H](OC(=O)NCc2ccc(C(F)(F)F)cc2)CC[C@@]23CCCN2C(=O)CCC[C@@H]13	1
CCC(C)NC(=O)CNS(=O)(=O)c1ccc(C)cc1 (stereo not given)	0
CCCNC(=O)c1ccc2nc(-c3ccccc3)c(-c3ccccc3)nc2c1	-1
COc1ccc(-n2c(-c3ccccc3)nnc2-c2ccc(Cl)cc2)cc1	-4
O=C1CSc2ccc(C(=O)N3CCCC(C(=O)N4CCCN(Cc5ccccc5)CC4)C3)cc2N1 (stereo not given)	-1
Cc1cc(C)cc(-c2c(C(=O)c3ccc(Br)cc3)[nH]c(N)c2C(=O)NCc2ccc(Cl)cc2)c1	10
O=C(COc1ccc2ccccc2c1)Nc1cccc2cccnc12	2
COC(=O)C1=C(C)N(c2ccccc2)C(=S)NC1c1ccccc1C(F)(F)F (stereo not given)	-5
O=C(CSc1nnc(-c2ccco2)c(-c2ccco2)n1)Nc1ccccc1	24*	TbREL1 confirm=8
COc1cccc2sc(N(CCCN(C)C)C(=O)c3ccc(S(=O)(=O)N4CCc5ccccc5C4)cc3)nc12	5
COC(CNC(=O)[C@H](Cc1c[nH]c2ccccc12)NC1(C(=O)NC2CCCCC2)CCCCC1)OC	-4
C#CCOCCOCCOCCNc1nc(N2CCN(C(=O)[C@H](CCCN=C(N)N)n3cc(C(N)[C@@H](C)CC)nn3)CC2)nc(N2CCN(C(=O)[C@H](CCC(=O)O)n3cc([C@@H](N)CCCCN)nn3)CC2)n1 (stereo not given in full)	2
NC(N)=N/N=C/c1ccc(OCc2ccccc2)c(OCc2ccccc2)c1	12*	TbREL1 confirm=10
COc1cc(/C=C/C(=O)c2ccccc2)cc(OC)c1OC	-4
CCOc1ccc(OCCSc2nc(C)cc(=O)[nH]2)cc1	11*	TbREL1 confirm=3
OC(COC(c1ccc(Cl)cc1)c1ccc(Cl)cc1)CN1CCCC1 (stereo not given)	5
SMILES	TbREL1 primary	others
COc1ccc(/C=N/Nc2nc(-c3ccc(Cl)cc3)cc(C(F)(F)F)n2)cc1OC	-2
COc1ccccc1C(CC(=O)c1ccccc1)C(=O)c1ccccc1 (stereo not given)	11*	TbREL1 confirm=-1
COc1ccc(C2C(C(=O)N3CCC(C)CC3)CC(=O)N2c2ccc(OC)cc2)cc1 (stereo not given)	0
CS(=O)(=O)N1CCN(S(=O)(=O)c2ccccc2[N+](=O)[O-])CC1	2
CCC(=O)NC1=C(NC(C)c2ccccc2)C(=O)c2ccccc2C1=O (stereo not given)	0
CC(C)NC(=O)CCCn1cc([N+](=O)[O-])cn1	3
C#CCOCCOCCOCCNc1nc(N2CCN(C(=O)[C@H](CCCCN)n3cc([C@@H](N)[C@H](C)CC)nn3)CC2)nc(N2CCN(C(=O)[C@H](CCC(=O)O)n3cc([C@@H](N)CCCCN)nn3)CC2)n1	4
COC(=O)C1=C(C)N(Cc2ccc(C(F)(F)F)cc2)C(=NCc2ccccc2C(F)(F)F)NC1c1ccc(F)cc1 (stereo not given)	14*	TbREL1 confirm=14*
Cc1nn(CCC(=O)NNC(=O)Nc2ccc(Cl)cc2)c(C)c1[N+](=O)[O-]	2
C=CCNCCCCOc1c(Cl)cc(C)cc1Br	7
O=c1c2c(-c3ccco3)csc2nc(SCc2cn3cccnc3n2)n1-c1ccccc1	23*	TbREL1 confirm=0
